Measurements published in PubChem BioAssay (Tox21).
“And” between values parts separate entries of the source, which are not always exact repeats. Equal values may be shown once. Results filed as inconclusive are left out. A call without a number means that no potency is given here. Some structures have more than one record in an assay (separate samples or runs), and their calls can disagree. The source made the active and inactive calls. Unless noted, the call rests on the fitted dose curve; in most records, active means well fitted curve in the direction sought with a large enough effect in the repeat runs; inconclusive means weak or mixed curves; inactive means no such curve, though single readings can be large; an effect the other way counts as inactive or inconclusive.

Legend:
[1] = qHTS assay for small molecule agonists of the p53 signaling pathway - cell viability (AID 651633; calls by dose curve; further: nearly all actives have a fitted effect of over 30% in size; further: potency means the concentration at half of the fitted maximal effect)
Summary of the method: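 Viability counter-read: CellTiter-Glo luminescence (30 min, room temperature) in the same p53RE-bla plates. These plates had been exposed to compounds for 16 h at 37 C.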

[2] = qHTS assay for small molecule disruptors of the mitochondrial membrane potential - cell viability (AID 720634; calls by dose curve; further: nearly all actives have a fitted effect of over 20% in size; further: potency means the concentration at half of the fitted maximal effect)
Summary of the method: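 ATP-based luminescent viability readout (CellTiter-Glo, 30 min, room temperature) in HepG2 cells multiplexed with the m-MPI membrane potential dye; compound exposure lasted 1 hr at 37 C.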

[3] = qHTS assay to test for compound auto fluorescence at 590 nm (red) in HepG2 cells (AID 720674)
Summary of the method: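 1 hr compound incubation on HepG2 cells, 37 C, 5% CO2; plate read ex 540 nm / em 590 nm; intensities reported as Rose Bengal sodium equivalents.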

[4] = qHTS assay to test for compound auto fluorescence at 535 nm (green) in HepG2 cells (AID 720675)
[5] = qHTS assay to test for compound auto fluorescence at 460 nm (blue) in HEK293 cells (AID 720678)
Summary of the method: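 HEK293 cells (2,000 per well, medium with 10% dialyzed FBS) attached for 4-5 hr at 37C, then received compound and stood overnight at 37C, 5% CO2. Blue fluorescence was read at Ex/Em 405/460 nm and expressed relative to triamterene.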

[6] = qHTS assay to test for compound auto fluorescence at 590 nm (red) in HEK293 cells (AID 720679)
Summary of the method: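 HEK293 cells (2,000/well, medium with 10% dialyzed FBS) attached for 4-5 hr at 37C, received 23 nL compound and were incubated overnight at 37C, 5% CO2. Red fluorescence was then read at 540/590nm Ex/Em, referenced to Rose Bengal sodium.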

[7] = qHTS assay for small molecules that induce genotoxicity in human embryonic kidney cells expressing luciferase-tagged ATAD5 (AID 651632); further: nearly all actives have a fitted effect of over 15% in size; further: potency means the concentration at half of the fitted maximal effect
Summary of the method: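 Quantitative HTS in HEK293T expressing luciferase-tagged ATAD5, whose levels rise upon DNA damage. Exposure ran 16 hr at 37C and 5% CO2, with luminescence read 30 min after Amplite addition at room temperature.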

[8] = qHTS assay for small molecule disruptors of the mitochondrial membrane potential (AID 720635); further: potency means the concentration at half of the fitted maximal effect
Summary of the method: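 Mitochondrial membrane potential tracked with Mito-MPS dye, red aggregates (ex 540/em 590 nm) against green monomers (ex 490/em 535 nm). Compound treatment 1 hr at 37C, dye 30 min in HepG2.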

[9] = qHTS assay for small molecules that induce genotoxicity in human embryonic kidney cells expressing luciferase-tagged ATAD5 - cell viability (AID 651634; calls by dose curve; further: nearly all actives have a fitted effect of over 25% in size; further: potency means the concentration at half of the fitted maximal effect)
Summary of the method: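 After 15.5 hr incubation with compound at 37C, 5% CO2, HEK293T ATAD5-luciferase cells received CellTiter-Fluor reagent; fluorescence intensity was quantified following 30 min at 37C.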

SMILES | Potency [1] | Potency [2] | outcome [3] | Potency [4] | Potency [5] | outcome [6] | Potency [7] | Potency [8] | Potency [9]
CCN(CC)CCOc1ccc(/C(=C(\Cl)c2ccccc2)c2ccccc2)cc1 | 29.8 µM (active) and 49.6 µM (active) | inactive | inactive | inactive | inactive | inactive | – | – | –
O=C1NCC2(CCN(CCc3ccccc3)CC2)O1 | inactive | inactive | inactive | inactive | inactive | inactive | inactive | – | –
O=C(O)c1cccc(C(=O)O)c1 | inactive | inactive | inactive | inactive | inactive | inactive | – | inactive | –
COc1ccc(CCN2CCC(Nc3nc4ccccc4n3Cc3ccc(F)cc3)CC2)cc1 | 26.6 µM (active) and 11.1 µM (active) | 49.6 µM (active) | inactive | inactive | inactive | inactive | – | – | 26.6 µM (active) and 44.2 µM (active)
Nc1nc(=S)c2[nH]cnc2[nH]1 | – | inactive | inactive | inactive | inactive | inactive | – | inactive | –
O=C(Cl)c1cccc(C(=O)Cl)c1 | inactive | inactive | inactive | inactive | inactive | inactive | inactive | inactive | –
C1COC(NC(C2CC2)C2CC2)=N1 | inactive | inactive | inactive | inactive | inactive | inactive | inactive | inactive | –
O=C1Nc2ccccc2C1(c1ccc(O)cc1)c1ccc(O)cc1 | – | inactive | inactive | inactive | inactive | inactive | – | 13.7 µM (active) | inactive
CCCCCCC(O)CCCCCCCCCCC(=O)O (stereo not drawn) | inactive | inactive and 54.5 µM (active) | inactive | inactive | inactive | inactive | – | inactive and 54.5 µM (active) | inactive
CC(C)(C)c1cc(C(C)(C)C)c(O)c(C(C)(C)C)c1 | 34.4 µM (active) | inactive | inactive | inactive | inactive | inactive | inactive | 17.2 µM (active) and 27.3 µM (active) | –
c1ccc2c(c1)-c1cccc3c1c-2cc1ccccc13 | – | 17.2 µM (active) | inactive | inactive | inactive | – | inactive | 13.4 µM (active) and 13.7 µM (active) | –
O=C1CC2(CCCC2)CC(=O)N1CCCCN1CCN(c2ncccn2)CC1 | – | inactive | inactive | inactive | inactive | inactive | inactive | inactive and 30.6 µM (active) | inactive
c1ccc2c(c1)CCCC2C1=NCCN1 (stereo not drawn) | inactive | inactive | inactive | inactive | inactive | inactive | inactive | – | –
CCCCCCCCCCCCc1ccccc1O | 26.9 µM (active) and 24.3 µM (active) | inactive | inactive | inactive | inactive | inactive | inactive | 2.14 µM (active) and 2.43 µM (active) | –
Oc1ccc(Cl)cc1Cc1cc(Cl)ccc1O | 18.8 µM (active) and 55.5 µM (active) and 43.3 µM (active) | 6.68 µM (active) and 221 nM (active) | inactive | inactive | inactive | – | – | 1.88 µM (active) and 1.24 µM (active) and 1.22 µM (active) | inactive
CCN(CC)C(=S)SSC(=S)N(CC)CC | – | inactive | inactive | inactive | inactive | inactive | 11.9 µM (active) and 61.1 µM (active) and 13.7 µM (active) | 7.7 µM (active) and 7.02 µM (active) | –
Cc1ccc(S(=O)(=O)Oc2ccc(N=Nc3ccc(-c4ccc(N=Nc5c(O)ccc6cc(S(=O)(=O)O)cc(S(=O)(=O)O)c56)c(C)c4)cc3C)cc2)cc1 | inactive | inactive | inactive | inactive | inactive | inactive | – | – | –
CC(C)CCOCc1ccccc1 | inactive | inactive | inactive | inactive | inactive | inactive | – | – | inactive
c1ccc2cc3c(ccc4ccccc43)cc2c1 | inactive | – | inactive | inactive | inactive | inactive | – | – | inactive
CCCCN(CCO)CCCC | inactive | inactive | inactive | inactive | inactive | inactive | inactive | – | –
CCc1cc(C(C)(C)C)c(O)c(C(C)(C)C)c1 | 15.5 µM (active) and inactive | inactive | inactive | inactive | inactive | inactive | inactive | 15.5 µM (active) and 30.6 µM (active) | –
CC(=O)O[C@]1(C(C)=O)CC[C@H]2[C@@H]3C[C@H](C)C4=CC(=O)CC[C@]4(C)[C@H]3CC[C@@]21C | inactive | inactive | inactive | inactive | inactive | – | – | – | –
CC(COc1ccccc1)N(CCCl)Cc1ccccc1 (stereo not drawn) | – | inactive | inactive | inactive | inactive | inactive | – | inactive and 43.7 µM (active) and 43.3 µM (active) | inactive
CCCCC(CC)COC(=O)CC(C(=O)OCC(CC)CCCC)S(=O)(=O)O (stereo not drawn) | 29.8 µM (active) and 58.8 µM (active) and 61.1 µM (active) | inactive | inactive | inactive | inactive | inactive | – | 58.8 µM (active) | inactive
O=C(Oc1ccccc1)c1ccccc1O | – | inactive | inactive | inactive | inactive | inactive | – | inactive and 54.5 µM (active) | inactive
Cc1ccc(-c2cc(C(F)(F)F)nn2-c2ccc(S(N)(=O)=O)cc2)cc1 | 54.3 µM (active) | 11.9 µM (active) and 12.1 µM (active) and 30.6 µM (active) | inactive | inactive | inactive | inactive | – | 11.9 µM (active) and 7.66 µM (active) and 21.7 µM (active) | –
COc1ccc(CCN(C)CCCC(C#N)(c2ccc(OC)c(OC)c2)C(C)C)cc1OC (stereo not drawn) | inactive | – | inactive | inactive | inactive | inactive | – | – | –
